Source: PubChem (National Center for Advancing Translational Sciences (NCATS))
The list is not random: actives were taken first. Their share in the collection is about 19%.
DT40 TDP1 no CPT: qHTS for Inhibitors of human tyrosyl-DNA phosphodiesterase 1 (TDP1): qHTS in cells in absence of CPT. DT40 Tdp1-/- hTDP1 cells, no CPT, ATP luminescence, 48 h. actives 15% (n = 420,000). Potency, µM (highest dose often 46.2 µM), for the others: at the top dose activity change, negative = growth inhibition, most hits filed as inhibitors; further: potency means the concentration at half of the fitted maximal effect; nearly all actives have a fitted effect of over 55% in size
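DT40 Tdp1-/-;hTDP1 cells, no CPT (DMSO vehicle only), 400 cells/well; compounds pin-transferred; ≥48 hr, 37 °C; CellTiter-Glo 30 min RT dark, luminescence read.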
TDP1 cell CPT: qHTS for Inhibitors of human tyrosyl-DNA phosphodiesterase 1 (TDP1): qHTS in cells in presence of CPT; chicken DT40 Tdp1-/-;hTDP1 cells + 20 nM CPT, ATP luminescence, 48 h; Potency, µM (highest dose often 46.2 µM), for inactives: at the top dose activity change, negative = growth inhibition, most hits filed as inhibitors; actives 12% (n = 420,000); AID 686979, 2013; further: potency means the concentration at half of the fitted maximal effect; nearly all actives have a fitted effect of over 55% in size
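Chicken DT40 Tdp1-/- cells complemented with human TDP1, 400 cells/well, exposed to compounds plus 20 nM camptothecin for at least 48 h at 37 C; viability read as ATP content by CellTiter-Glo luminescence.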
HT1080 IDH1KD tx: qHTS for induction of synthetic lethality in tumor cells producing 2HG: qHTS for the HT-1080-IDH1KD cell line | actives 2% (n = 360,000) | AID 686971, 2013 | HT-1080 IDH1 knockdown viability, ATP luminescence, 48 h | Potency, µM (highest dose often 46.1 µM), inactives show at the highest dose activity, negative = toxicity, hits mostly cytotoxic;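 further: potency means the concentration at half of the fitted maximal effect; 0% = DMSO wells and -100% = cell-free medium wells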
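Assay cells: HT-1080 with IDH1 knockdown, 750 per well, RPMI/5% FBS. Exposure: 48 h at 37 °C following 2 h pre-incubation. Read: CellTiter-Glo luminescence; fitted concentration-response, curve class assigned.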
HT1080NT lethal: qHTS for induction of synthetic lethality in tumor cells producing 2HG: qHTS for the HT-1080-NT fibrosarcoma cell line; Potency, µM (doses to about 46.1 µM), for inactives: at the highest dose activity, negative = less viability, most hits filed as cytotoxic; actives 1.6% (n = 360,000); HT-1080-NT fibrosarcoma viability, CellTiter-Glo ATP luminescence, 48 h; AID 686970, 2013;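 further: NT is the 2HG producing partner of a matched IDH1 knockdown line; potency means the concentration at half of the fitted maximal effect; 0% = DMSO-treated cells and -100% = media-only wells without cells; nearly all actives have a fitted effect of over 55% in size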
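Luminescent CellTiter-Glo readout after 48 hours of compound exposure at 37 degrees C defined viability of HT-1080-NT cells. Activity was normalized to DMSO wells and cell-free media wells; concentration-response curves were fitted and assigned curve classes.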
IL1B secr inh: qHTS for Inhibitors of Inflammasome Signaling: IL-1-beta AlphaLISA Primary Screen; THP-1 LPS/ATP IL-1B secretion, AlphaLISA, 16 h; hits give low values; activity change, % at 57.5 µM; actives 4.7% (n = 360,000); AID 743279, 2014; in the data active means activity change below about -50%; inconclusive means mostly about -30% to -49%
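Secreted IL-1B measured by AlphaLISA bead assay after 16 h compound exposure of THP-1 cells; compounds (final up to 57.5 uM) added 1 h before LPS (250 ng/mL) and ATP (1.25 mM) stimulation; lower signal means less secretion.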
* = called active by the depositor; [ ] = dose if it differs, or a comment. Unless noted, the call rests on the fitted dose curve; in most records, active means well fitted curve in the direction sought with a large enough effect; inconclusive means small, poorly fitted or top-dose-only effect, or another doubt; inactive means no such curve, though single readings can be large; an effect the other way counts as inactive or inconclusive. Unless noted, on the % scale 0 is the no-effect control and ±100 the full control effect.

What do the screens show for `CCN1C(=O)[C@H]2[C@@H](c3ccc(C)cc3)N[C@]3(CCCN(Cc4ccc(C(F)(F)F)cc4)C3=O)[C@H]2C1=O`?
DT40 TDP1 no CPT: 10.3µM*; TDP1 cell CPT: 13µM*; HT1080 IDH1KD tx: -0.9%; HT1080NT lethal: -5.7%; IL1B secr inh: 17.0

How did CCOC(=O)c1cccc(NC(=O)CCn2c(-c3ccc(F)cc3)cc(C(=O)OCC)c2C)c1 do in these assays?
DT40 TDP1 no CPT: 13µM*; TDP1 cell CPT: 20.6µM*

What do the screens show for `CCOc1ccccc1C(=O)NCCNC(=O)c1ccccc1OCC`?
DT40 TDP1 no CPT: -24.6%; TDP1 cell CPT: -16.9%; HT1080 IDH1KD tx: inconclusive; HT1080NT lethal: 15.3%; IL1B secr inh: 30.7

Results for CO[C@H]1C=CO[C@@]2(C)Oc3c(C)c(O)c4c(O)c(c(/C=N/N5CCN(C6CCCC6)CC5)c(O)c4c3C2=O)NC(=O)/C(C)=C\C=C[C@H](C)[C@H](O)[C@@H](C)[C@@H](O)[C@@H](C)[C@H](OC(C)=O)[C@@H]1C ?
DT40 TDP1 no CPT: 2.66µM*; TDP1 cell CPT: 4.73µM*

How did COc1ccc(CN(Cc2ccccc2)C(C)=O)cc1COc1ccc(NC(C)=O)cc1 do in these assays?
DT40 TDP1 no CPT: 11.2µM*; TDP1 cell CPT: inconclusive; HT1080 IDH1KD tx: inconclusive; HT1080NT lethal: inconclusive

Results for O=C(COC(=O)c1ccc(O)cc1)NC(c1ccccc1)c1ccccc1 ?
DT40 TDP1 no CPT: -29.8%; TDP1 cell CPT: -4.5%; HT1080 IDH1KD tx: 10.9%; HT1080NT lethal: 12.9%; IL1B secr inh: 20.9

Results for CC(=O)Nc1cc(C(=O)N2CCN(C(=O)c3ccco3)CC2)cc2ncn(CCc3ccccn3)c12 ?
DT40 TDP1 no CPT: -6.0%; TDP1 cell CPT: -12.5%[9.04 µM]

Results for C[C@@H]1CC=C[C@H]2[C@H]1C(=O)N(Cc1ccccc1)[C@H]2c1ccc(-c2cc3ccccc3s2)cc1F ?
DT40 TDP1 no CPT: 14.6µM*; TDP1 cell CPT: 16.4µM*; HT1080 IDH1KD tx: 6.9%; HT1080NT lethal: 3.8%; IL1B secr inh: 28.5

Results for CC(C)CNC(=O)CC(=O)N/N=C/c1ccc(F)cc1 ?
DT40 TDP1 no CPT: -2.5%; TDP1 cell CPT: -9.4%; HT1080 IDH1KD tx: -0.5%; HT1080NT lethal: -0.4%; IL1B secr inh: -7.1

How did CC1=NN(C(=O)c2ccccc2Br)C(O)(c2ccc(Cl)cc2)C1 (stereo unspecified) do in these assays?
DT40 TDP1 no CPT: -23.6%; TDP1 cell CPT: 2.4%; HT1080 IDH1KD tx: -6.8%; HT1080NT lethal: -1.8%; IL1B secr inh: 6.8

Results for CCOc1ccc(N/C(N)=N/c2nc(CSc3nnc(C)s3)cc(=O)[nH]2)cc1 ?
DT40 TDP1 no CPT: 0.581µM*; TDP1 cell CPT: 0.651µM*; HT1080 IDH1KD tx: 0.92µM*; HT1080NT lethal: 0.206µM*; IL1B secr inh: 36.9

Results for COc1ccc(-c2csc(N(CCCN(C)C)C(=O)c3ccc(C)cc3)n2)cc1 ?
DT40 TDP1 no CPT: 16.4µM*; TDP1 cell CPT: inconclusive; HT1080 IDH1KD tx: inconclusive; HT1080NT lethal: inconclusive; IL1B secr inh: -78.7*

How did O=C(CN1CCCc2ccccc21)N1CCc2ccccc21 do in these assays?
DT40 TDP1 no CPT: inconclusive; TDP1 cell CPT: 16.4µM*; HT1080 IDH1KD tx: -17.7%; HT1080NT lethal: -2.5%; IL1B secr inh: 48.8

What do the screens show for `Cc1[nH]c2ccccc2c1C1=CC(=O)C=CC1=O`?
DT40 TDP1 no CPT: 1.84µM*; TDP1 cell CPT: 1.64µM*; HT1080 IDH1KD tx: 20.6µM*; HT1080NT lethal: -12.8%; IL1B secr inh: -101.1*

How did Cc1cc(-c2cc(N)n(-c3ccccc3)n2)c(C)n1C1CCCC1 do in these assays?
DT40 TDP1 no CPT: inconclusive; TDP1 cell CPT: 29.1µM*; HT1080 IDH1KD tx: 0.0%; HT1080NT lethal: inconclusive; IL1B secr inh: -12.1

Results for Clc1cc(Cl)cc(Nc2ncn[nH]2)c1 ?
DT40 TDP1 no CPT: -3.7%; TDP1 cell CPT: 0.3%; HT1080 IDH1KD tx: -1.8%; HT1080NT lethal: 3.4%; IL1B secr inh: 8.0

How did Cc1ccc(SC[C@H](C)CN2CC[C@H](O)CCC2=O)cc1 do in these assays?
DT40 TDP1 no CPT: -4.4%; TDP1 cell CPT: -13.5%

Results for O=C(/C=C(\O)c1ccccc1)C(=O)NNC(=O)c1ccccc1[N+](=O)[O-] ?
DT40 TDP1 no CPT: -0.1%; TDP1 cell CPT: -12.0%; HT1080 IDH1KD tx: -1.6%; HT1080NT lethal: -3.7%; IL1B secr inh: 4.5

What do the screens show for `Cc1ccc(NC(=O)c2ccc(OC(=O)C(C)Oc3ccc(Cl)cc3C)cc2)cc1` (stereo unspecified)?
DT40 TDP1 no CPT: -12.1%; TDP1 cell CPT: -8.9%; HT1080 IDH1KD tx: 16.6%; HT1080NT lethal: 7.0%; IL1B secr inh: -5.9

What do the screens show for `Cc1cccc(NC(=S)N/N=C/c2c[nH]c3ccccc23)c1`?
DT40 TDP1 no CPT: 2.59µM*; TDP1 cell CPT: 2.59µM*; HT1080 IDH1KD tx: 16.4µM*; HT1080NT lethal: 23.1µM*; IL1B secr inh: -22.9

How did COc1ccc(NC(=O)c2sc3nc(C)c(C(=O)Nc4ccc(C)cc4C)c(-c4cccs4)c3c2N)cc1 do in these assays?
DT40 TDP1 no CPT: -24.0%; TDP1 cell CPT: -24.3%

What do the screens show for `O=C(Nc1ccc2c(c1)CCC2)c1cccs1`?
DT40 TDP1 no CPT: -28.5%; TDP1 cell CPT: -22.7%; HT1080 IDH1KD tx: -13.4%; HT1080NT lethal: -0.3%; IL1B secr inh: -63.4*

Results for COc1ccc(Cl)cc1NC(=O)CN(C)S(=O)(=O)c1ccc2c(c1)CCCN2C(C)=O ?
DT40 TDP1 no CPT: 8.2µM*; TDP1 cell CPT: 13µM*

How did COC(=O)c1c(NC(=O)CS(=O)(=O)c2ccc(C)cc2)sc2c1CCCC2 do in these assays?
DT40 TDP1 no CPT: 16.4µM*; TDP1 cell CPT: inconclusive

Results for CCOc1ccc(C2=NC(c3cccs3)=Nc3ccc(CC)cc3N2)cc1OCC ?
DT40 TDP1 no CPT: 18.4µM*; TDP1 cell CPT: inconclusive

What do the screens show for `CS(=O)(=O)Nc1cc2occ(NC=O)c(=O)c2cc1Oc1ccccc1`?
DT40 TDP1 no CPT: -23.0%; TDP1 cell CPT: 2.4%

Results for O=C(c1ccco1)N1N=C(c2ccco2)CC1c1ccc(Cl)cc1Cl (stereo unspecified) ?
DT40 TDP1 no CPT: inconclusive; TDP1 cell CPT: inconclusive; HT1080 IDH1KD tx: inconclusive; HT1080NT lethal: inconclusive; IL1B secr inh: 2.2

What do the screens show for `Cc1cccc2cc(CN(C(=O)c3cnccn3)C3CCCCC3)c(Cl)nc12`?
DT40 TDP1 no CPT: -29.7%; TDP1 cell CPT: inconclusive; HT1080 IDH1KD tx: -2.3%; HT1080NT lethal: -0.5%; IL1B secr inh: inconclusive
